# IL1B secr inh: inflammasome signaling inhibition, IL-1 beta readout; THP-1 LPS/ATP IL-1B secretion, AlphaLISA, 16 h; stronger effect = lower value; activity change, % at 57.5 µM; hit rate 4.7% among 360,000; in the data active means activity change below about -50%; inconclusive means mostly about -30% to -49%
#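 THP-1 cells pretreated 1 hr with compounds (up to 57.5 uM final), then stimulated with LPS (250 ng/mL final) plus ATP (1.25 mM final); secreted IL-1B measured by AlphaLISA after 16 hr, decreased signal indicating inhibition.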
# HT1080 IDH1KD tx: kills HT-1080 cells with IDH1 knockdown; HT-1080 IDH1 knockdown viability, ATP luminescence, 48 h; Potency, µM (titrated, usually from 46.1 µM), actives largely listed as cytotoxic; hit rate 2% among 360,000
#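 Luminescent ATP read-out (CellTiter-Glo, 10 min at room temperature) after 48 h compound exposure at 37 °C gave viability of IDH1-knockdown HT-1080 cells. Activity was normalised to DMSO and cell-free wells, then fitted as concentration-response curves.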
# TDP1 cell CPT: DT40-hTDP1 cell growth loss with CPT | AID 686979 | hit rate 12% among 420,000 | Potency, µM (highest dose often 46.2 µM), hits mostly inhibitors | chicken DT40 Tdp1-/-;hTDP1 cells + 20 nM CPT, ATP luminescence, 48 h; further: nearly all actives have a fitted effect of over 55% in size
#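 Chicken DT40 Tdp1-/- cells complemented with human TDP1, 400 cells/well, exposed to compounds plus 20 nM camptothecin for at least 48 h at 37 C; viability read as ATP content by CellTiter-Glo luminescence.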
# HT1080-NT tox: kills 2HG-producing HT-1080-NT fibrosarcoma cells; HT-1080-NT fibrosarcoma viability, CellTiter-Glo ATP luminescence, 48 h; Potency, µM (titrated, usually from 46.1 µM), usual class: cytotoxic; hit rate 1.6% among 360,000;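 further: NT is the 2HG producing partner of a matched IDH1 knockdown line; nearly all actives have a fitted effect of over 55% in size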
#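 HT-1080-NT fibrosarcoma cells (2HG-overproducing), 750 cells/well in RPMI with 5% FBS, dosed after 2 h and incubated 48 h at 37C. CellTiter-Glo luminescence normalized to DMSO and no-cell wells; concentration-response curves fitted and classed.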
# 12-LOX inh: inhibitors of human 12S-lipoxygenase ALOX12; purified 12hLO, xylenol orange hydroperoxide absorbance; hit rate 1.1% among 580,000; AID 1671190; P18054; Potency, µM (doses to about 108 µM), most hits filed as inhibitors
# Target sequence (P18054 whole entry, looked up): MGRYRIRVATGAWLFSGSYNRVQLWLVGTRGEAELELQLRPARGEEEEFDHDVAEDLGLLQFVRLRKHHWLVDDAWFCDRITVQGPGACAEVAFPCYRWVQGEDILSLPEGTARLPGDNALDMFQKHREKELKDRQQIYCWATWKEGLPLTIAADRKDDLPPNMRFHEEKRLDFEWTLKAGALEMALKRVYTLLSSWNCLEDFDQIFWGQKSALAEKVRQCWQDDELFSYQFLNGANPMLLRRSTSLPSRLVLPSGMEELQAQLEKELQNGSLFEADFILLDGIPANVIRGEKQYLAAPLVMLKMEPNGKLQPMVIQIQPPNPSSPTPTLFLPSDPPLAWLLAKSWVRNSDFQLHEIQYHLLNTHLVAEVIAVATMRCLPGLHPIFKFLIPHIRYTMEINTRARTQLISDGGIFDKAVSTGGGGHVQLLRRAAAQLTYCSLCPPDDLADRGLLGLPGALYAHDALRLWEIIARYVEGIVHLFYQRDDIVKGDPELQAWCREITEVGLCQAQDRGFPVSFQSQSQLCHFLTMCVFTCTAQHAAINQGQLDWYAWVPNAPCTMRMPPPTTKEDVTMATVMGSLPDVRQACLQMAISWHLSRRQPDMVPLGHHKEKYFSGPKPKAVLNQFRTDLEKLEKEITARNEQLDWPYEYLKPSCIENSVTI
#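 Purified human 12hLO at 150 nM in 25 mM Hepes, 0.01% Triton X-100, pH 7.0, preincubated 15 min at room temperature with compound. Reaction started with 40 uM arachidonic acid, 30 min at room temperature. Hydroperoxide measured by Fe-xylenol orange, 573/405 nm absorbance ratio.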
# DT40 TDP1 no CPT: qHTS for Inhibitors of human tyrosyl-DNA phosphodiesterase 1 (TDP1): qHTS in cells in absence of CPT | DT40 Tdp1-/- hTDP1 cells, no CPT, ATP luminescence, 48 h | Potency, µM (top dose mostly 46.2 µM), hits mostly inhibitors | hit rate 15% among 420,000; further: nearly all actives have a fitted effect of over 55% in size
#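 Cells were dispensed at 400 per well, compounds added by pin tool, plates incubated ≥48 hr at 37 °C, then CellTiter-Glo added for 30 min at room temperature before luminescence reading. Line: DT40 Tdp1-/- complemented with hTDP1; camptothecin omitted.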
# A number is an active result; n = inactive; u = inconclusive; x = no result shown; [ ] = another dose, or the depositor's remark. Shown is part of a subset that was picked to be rich in hits. Unless noted, the call rests on the fitted dose curve; in most records, active means well fitted curve in the direction sought with a large enough effect; inconclusive means small, poorly fitted or top-dose-only effect, or another doubt; inactive means no such curve, though single readings can be large; an effect the other way counts as inactive or inconclusive.
SMILES,IL1B secr inh,HT1080 IDH1KD tx,TDP1 cell CPT,HT1080-NT tox,12-LOX inh,DT40 TDP1 no CPT
COc1ccc(N2CC(C(=O)NCc3ccc4c(c3)OCO4)NC2=O)cc1 (stereo unspecified),x,x,x,x,n,x
O=C(Nc1ccc(F)c(Cl)c1)c1cc(S(=O)(=O)N2CCCc3ccccc32)ccc1F,x,x,13µM,x,u,15µM
CCOC(=O)c1cc(-c2ccc(C)cc2)n(CCC(=O)NCCc2ccc(C)cc2)c1C,x,x,u,x,n,18µM
CCN(CC)S(=O)(=O)c1cccc(C(=O)N/N=C/c2ccc(O)c(O)c2O)c1,n,u,15µM,u,u,16µM
COc1ccc(NC(=O)Nc2nc(C(N)Cc3ccc(C(F)(F)F)cc3)cs2)cc1 (stereo unspecified),u,u,u,u,u,16µM
CCNC(=O)CSc1nc2ccccc2c(=O)n1CCCOC(C)C,n,n,n,n,n,n
CC1CCCCC12NC(=O)N(CC(=O)Nc1ccc(Cl)c(S(=O)(=O)N3CCOCC3)c1)C2=O (stereo unspecified),n,n,u,n,n,18.4µM
NC(COCc1ccccc1)c1csc(NC(=O)Nc2cccc(C(F)(F)F)c2)n1 (stereo unspecified),-54.8,u,20.6µM,u,u,u
O=c1cc(NS(=O)(=O)c2ccccc2)nc(SCc2ccc(Cl)cc2)[nH]1,-56,n,n,n,n,n
CC(C)C[C@H](NC(=O)c1[nH]cnc1C(=O)Nc1ccccc1)C(=O)OC(C)(C)C,n,u,26µM,u,u,u
CC(C)Cn1c(N)c(C(=O)COC(=O)/C=C/c2cccs2)c(=O)n(C)c1=O,n,n,u,u,n,16µM
CCOc1ccccc1C(=O)N1CCc2cc(OC)c(OC)cc2C1COc1ccc2c(C)cc(=O)oc2c1 (stereo unspecified),x,x,u,x,n,9.2µM
COc1cc(OC)nc(Nc2nc(C(N)Cc3ccc(F)cc3)cs2)n1 (stereo unspecified),x,u,20.6µM,u,n,23.1µM
CN1/C(=C\C=C2/C(=O)Oc3ccccc3C2=O)C(C)(C)c2ccccc21,u,u,u,u,n,u
COc1ccccc1CC(=O)N1CCCc2ncc(C(=O)NCc3ccc(OC)c(OC)c3)cc21,x,x,x,x,n,x
COC(=O)c1cccc(NS(=O)(=O)c2ccc(OC)c(OC)c2)c1C,n,n,u,n,n,u
O=C(CCCSc1nc2ccccc2[nH]1)NC(c1ccccc1)c1ccccc1,n,n,11.6µM,n,n,14.6µM
Cc1ccc(C23CC4CC(CC(Cl)(C4)C2)C3)cc1[N+](=O)[O-],x,x,x,x,n,x
CCn1ncc(N2CCC(NC(=O)CCC3CCCC3)CC2)cc1=O,x,x,x,x,n,x
Cc1ccc(-c2nc3cc(C(C)C)ccc3o2)cc1NC(=O)c1cccnc1,x,x,x,x,n,x
COc1ccc(OC)c(NC(=O)c2cc(S(=O)(=O)NCCc3ccc(Cl)cc3)ccc2F)c1,x,x,u,x,n,u
COc1ccc(OC)c(NC(=O)c2sc3ncnc(N4CCN(c5ccccn5)CC4)c3c2C)c1,n,n,u,u,x,20.6µM
O=C(Oc1ccccc1/C=C\C(=O)c1cc2ccccc2o1)c1cccc(F)c1,-68,n,5.2µM,u,n,21µM
CCN1CCN(c2cc(SC(C)C)nc(-c3ccc(OC)cc3)n2)CC1,-82,n,23µM,n,u,u
CC(=O)Nc1ccc(/C=N/NC(N)=S)cc1,x,x,n,x,n[22.9 µM],n
SMILES,IL1B secr inh,HT1080 IDH1KD tx,TDP1 cell CPT,HT1080-NT tox,12-LOX inh,DT40 TDP1 no CPT
Cc1ccc(Nc2ncnc(N)n2)cc1C,n,n,n,n,n,n
COCc1cc(CC2(NCc3ccc(OC)cc3)COC2)no1,x,x,x,x,n,x
CCOC(=O)c1ccccc1NC(=O)Cn1c(=O)n(CCC(=O)NCc2ccccc2OC)c(=O)c2ccccc21,x,x,u,x,n,16µM
CC(=O)Nc1ccc(NC(=S)Nc2ccccc2)cc1,n,n,n,n,u,n
COc1ccc(OC)c(NC(=O)C2CCN(C(=O)N3CC4CC(C3)[C@H]3CCCC(=O)N3C4)CC2)c1 (stereo partly specified),x,x,x,x,n,x
Cc1ccccc1-n1nc(C)c2cc(C(=O)N3CCN(S(=O)(=O)c4ccc(F)cc4)CC3)sc21,n,n,10µM,n,n,17.8µM
COC(=O)C1=C(C(=O)OC)[C@@H]2N(Cc3ccccc3)c3ccccc3[C@@]23C[C@@H](C(=O)OC)N(C(=O)c2cc(C)oc2C)C3=N1,n,n,23µM,n,u,18µM
O=C1CCCN2N=C(SCC(=O)Nc3ccc(Cl)cc3)SC2=N1,n,n,n,n,n,n
O=C1CC(c2ccccc2)N(Cc2ccncc2)CCCN(S(=O)(=O)c2cccc(F)c2)CCN1 (stereo unspecified),x,x,x,x,n,x
O=C(NCC(O)c1ccccc1C(F)(F)F)c1cccc(-n2cnnc2)c1 (stereo unspecified),x,x,x,x,n,x
COc1ccc(/C=C/CN2CCN(Cc3ccc(F)cc3)C(CCO)C2)cc1 (stereo unspecified),-54.6,n,u,n,n,29.1µM
COc1ccc(CNc2nc(NCc3ccc(OC)cc3)n(S(=O)(=O)c3ccc(C)cc3)n2)cc1,x,x,x,x,n,x
Cc1ccc(-c2nnn(CC(=O)N(c3ccccc3)C(C(=O)NC3CCCC3)c3ccncc3)n2)o1 (stereo unspecified),n,n,n,n,n,n
COc1ccc(N2CCN(C(CNC(=O)C(=O)NCCCn3ccnc3)c3cccnc3)CC2)cc1 (stereo unspecified),n,n,n,n,n,n
CC1(C)[C@H](Cc2cc(-c3ccc(F)cc3)on2)C[C@@H]1NC1CCOCC1,x,x,x,x,n,x
Cc1nnc(SCC(=O)Nc2nc3c(s2)CC(C)CC3)s1 (stereo unspecified),n,n,u,n,n,10.3µM
COCC(C)NC(=O)c1cc2ccccc2oc1=O (stereo unspecified),x,x,x,x,n,x
Cc1cccc(NC(=O)CSc2nc(=O)n(Cc3cccnc3)c3c2CCC3)c1,x,x,n,x,n,n
Cc1oc2ncn(CC(C)C)c(=O)c2c1C(=O)Nc1ccc(Cl)cn1,x,x,u,x,n,u
COc1ccc(CN2C(=O)c3ccccc3C2=O)cc1C(=O)Nc1ccccc1N1CCOCC1,n,n,u,n,n,16µM
Cc1nc(Nc2ccccc2)sc1-c1ccccc1,n,u,u,u,u,u
Cc1nn(CC(=O)N2c3ccccc3NC(=O)C2(C)C)c(C)c1[N+](=O)[O-],n,n,n,n,n,u
Cn1cnnc1-c1nn(C)c2c1CN(C(=O)c1n[nH]c3c1CCCCCC3)CC2,x,x,x,x,n,x
CCN(CC)c1ccc(S(=O)(=O)N2CCOCC2)cc1NC(=O)CN1CCN(Cc2ccccc2)CC1,n,n,16µM,n,n,15µM
Cc1ccc(S(=O)(=O)/N=C2/NC(=O)/C(=C\c3ccccc3)S2)cc1,n,n,u,n,40µM,u
